Consider six compounds from ChEMBL document CHEMBL1157539, “Thousands of chemical starting points for antimalarial lead identification” (Nature, 2010).

Common to all, as to assay type: functional
In experiment [1] the test system is Plasmodium falciparum. Kind of experiment: GSK_TCMDC: Inhibition of Plasmodium falciparum 3D7 in whole red blood cells, using parasite LDH activity as an index of growth. Test compounds present at 2uM.
The test system of experiment [2] is Plasmodium falciparum. Nature of the experiment: GSK_TCMDC: Inhibition of Plasmodium falciparum Dd2 in whole red blood cells, using parasite LDH activity as an index of growth. Test compounds present at 2uM.
A further experiment relates to HepG2. Nature of the experiment: GSK_TCMDC: Percent inhibition of human HepG2 cell line. Test compounds present at 10uM.

The term Inhibition denotes the percentage by which the read-out fell short of the control. Read a high Inhibition as a strong effect. For the compound `CC(C)CCNC(=O)C1Cc2c([nH]c3cc(Cl)ccc23)C2(CCN(CCc3ccccc3)CC2)N1` (stereo not drawn), the figures for the Inhibition with Plasmodium falciparum [1], in the experiment on Plasmodium falciparum [2] and in the experiment on HepG2 were 100%, 55% and 17%, respectively.
In the same order, the values of `CN(C)c1ccc(N2C(N)=NC(N)=NC23CCCC3)cc1.Cl` are 97%, 0% and 1%.
For `COc1cc(C)ccc1S(=O)(=O)N1CCCCC(c2ccc(C(F)(F)F)cc2)=N1` the same measures were 92%, 89% and 16%.
In the same order, the values of `CCOC(=O)CCc1cc(F)c(F)c(OC[C@H](O)CNC(C)(C)C(O)c2ccc3ccccc3c2)c1.Cl` (stereo partly drawn) are 99%, 92% and 12%.
In the case of `Cc1ccc2[nH]c(C)c(Br)c(=O)c2c1`, the Inhibition in the experiment with Plasmodium falciparum [1] was 95%; with Plasmodium falciparum [2], 84%; in the experiment with HepG2, 0%.
For `Nc1nc(N)c2c(ccc3c2ccn3CC2CC2)n1` the same measures were 96%, 3% and 46%.
